Data from PubChem BioAssay AID588397 (National Center for Advancing Translational Sciences (NCATS), 2011).
“And” between values parts separate entries of the source, which are not always exact repeats. Identical values can stand only once. About 1,000 (77%) of roughly 1,300 compounds were called active. Inconclusive results (about 7%) are left out. Calls follow the shape of the dose curve; as a rule, active = well fitted inhibition curve with a large enough effect; inconclusive = small, poorly fitted or top-dose-only effect; inactive = no such curve, though single readings can be large or run the other way. The set was probably picked from earlier hits. The list shows a part of the results.

Test: qHTS of small molecules that selectively kill Giardia lamblia: Hit Validation.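 Also: viability measured as ATP content by luminescence so killing lowers signal; nearly all actives have a fitted effect of over 65% in size.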
Settings: Giardia lamblia trophozoite viability, dose-response; series mostly up to 38.3 µM
Summary of the method: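 Compounds were tested on trophozoites seeded at 100 cells/well and held 48 hrs at 37 deg C anaerobically. An ATP-based luminescent kit measured the remaining live cells.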
Potency is read from the fitted curve at half-maximal effect.

| SMILES | Potency |
| --- | --- |
| Cc1ccc(S(=O)(=O)N2[C@@H](c3ccc(F)cc3)C(C(=O)O)=CC[C@H]2c2ccc(Cl)cc2)cc1 | inactive |
| CCOc1ccccc1C(=O)Nc1ccc2nc(N3CCN(c4ncccn4)CC3)cc(C)c2c1 | 3260 nM (active) |
| CCn1ncc([N+](=O)[O-])c1C(=O)Nc1nc2cccc(C)c2s1 | 4100 nM (active) |
| COC1C(OC(=O)/C=C/C=C/C=C/C=C/C(=O)O)CCC2(CO2)C1C1(C)OC1CC=C(C)C (centres undefined) (tested in a mixture with another compound) | 1.5 nM (active) |
| Cc1ccc(CN=c2c([N+](=O)[O-])nn(-c3cccc(Cl)c3)n2O)cc1 | 18300 nM (active) |
| O=C(COc1cccnc1[N+](=O)[O-])Nc1ccc2c(c1)OCO2 | 5160 nM (active) |
| Cc1cc(C(=O)N/N=C/c2ccc([N+](=O)[O-])s2)c2ccccc2n1 | 2900 nM (active) |
| CN(C)S(=O)(=O)c1ccc(N2CCCC2)c(C(=O)N2CCN(c3ccc([N+](=O)[O-])cc3)CC2)c1 | 1830 nM (active) |
| CN(C)c1ccc(/C=C(/NC(=O)c2ccccc2)C(=O)N/N=C/c2ccc([N+](=O)[O-])c(O)c2)cc1 | 2590 nM (active) |
| O=C(Cn1ccnc1[N+](=O)[O-])NCc1ccccc1 | 1300 nM (active) |
| COC(=O)[C@]1(C)N[C@H](CN(C)S(=O)(=O)c2ccc(-c3ccccc3)cc2)[C@@H]2C(=O)N(C)C(=O)[C@@H]21 | inactive |
| N#C/C(=C\c1ccc(O)c([N+](=O)[O-])c1)c1nc2ccccc2s1 | 1830 nM (active) |
| Cc1nc([N+](=O)[O-])cn1-c1nc2ccccn2c1[N+](=O)[O-] | 1830 nM (active) |
| O=C(CSc1ccsc1[N+](=O)[O-])N1CCN(c2ccccn2)CC1 | 579 nM (active) |
| CCN(CC)CCOC(=O)c1ccc(N/C=C(/C#N)c2nc(-c3ccc4c(c3)OCO4)cs2)cc1 | 2050 nM (active) |
| CCCC[n+]1c(/C=C/c2c(OC)cc(OC)cc2OC)ccc2ccccc21 | inactive |
| O=[N+]([O-])c1nn(-c2ccc3c(c2)OCCO3)n(O)c1=NC1CCCCCC1 | 2050 nM (active) |
| N#Cc1ccc(-c2c(-c3ccccc3)ncc3cc(F)ccc23)cc1 | inactive |
| Cc1ccc(OCC(=O)c2cc(C)n(Cc3cccs3)c2C)c([N+](=O)[O-])n1 | 818 nM (active) |
| CC(Oc1ccccc1)C(=O)Nc1nnc(S(=O)(=O)N2CCCCC2)s1 (centres undefined) | 3650 nM (active) |
| Cc1ccc(CNC(=O)CSc2ccsc2[N+](=O)[O-])cc1 | 2590 nM (active) |
| O=C(O)c1cccc(NC(=S)NC(NC(=O)c2ccccc2[N+](=O)[O-])C(Cl)(Cl)Cl)c1 (centres undefined) | inactive |
| CCCOC(=O)/C(=C\c1ccc([N+](=O)[O-])o1)NC(=O)c1ccccc1 | 729 nM (active) |
| O=C1SCCN1N=Cc1ccc([N+](=O)[O-])o1 | 326 nM (active) |

| SMILES | Potency |
| --- | --- |
| O=C(Cc1ccc(-n2c(=O)c3sccc3n(CC(=O)Nc3ccccc3)c2=O)cc1)NCc1ccco1 | inactive |
| O=C(O)c1ccc(NC(=O)c2cc3ccccc3o2)cc1 | 6500 nM (active) |
| O=[N+]([O-])c1ccc(CN2CCN(c3ccccc3)CC2)o1 | 818 nM (active) |
| COc1ccc(C(=O)c2c3ccccc3[n+]([O-])n2CCCN)cc1 | 1.03 µM (active) and 3.26 µM (active) |
| Cc1nc2c(o1)C(=O)c1ccccc1C2=Nc1ccccc1 | 6500 nM (active) |
| Cc1c(NC(=O)c2ccc([N+](=O)[O-])o2)cccc1-c1nc2ncccc2o1 | 918 nM (active) |
| COc1ccccc1C(=O)NC(=O)OCCn1c(C)cnc1[N+](=O)[O-] | 579 nM (active) |
| O=C(NNC(=O)c1ccncc1)Nc1cccc([N+](=O)[O-])c1 | inactive |
| O=C(CCN1C(=O)c2ccccc2C1=O)NCc1ccc(F)cc1 | inactive |
| Cn1c([N+](=O)[O-])cnc1COC(N)=O | 1160 nM (active) |
| Cc1ccc(CNC(=O)c2cc(S(=O)(=O)N3CCOCC3)cn2C)cc1 | inactive |
| O=C(Cc1ccccc1)Nc1nnc(-c2cccs2)s1 | 1450 nM (active) |
| COc1ccc(N2CCCC2)c(NC(=O)c2ccc([N+](=O)[O-])o2)c1 | 516 nM (active) |
| Cc1cc(C(=O)COc2cccnc2[N+](=O)[O-])c(C)n1Cc1cccs1 | 1030 nM (active) |
| C(=C\c1cnc2ccccc2n1)/c1ccc2c(c1)OCO2 | 2310 nM (active) |
| CCc1ccc2nc3sc(C(=O)O)cc3cc2c1 | 10300 nM (active) |
| Cc1ccc(S(=O)(=O)CC(=O)Nc2ccc(F)c(F)c2F)cc1 | inactive |
| O=C(Nc1csc([N+](=O)[O-])c1)Nc1ccccc1Cl | 1630 nM (active) |
| O=C(COc1cccnc1[N+](=O)[O-])Nc1c(Cl)cccc1Cl | 3260 nM (active) |
| COc1ccc(NC(=O)c2ccc([N+](=O)[O-])o2)cc1 | 1030 nM (active) |
| COc1ccc(C(=S)NC2CCCCC2)cc1 | 1030 nM (active) |
| COc1cccc2c1C(CO)N1C(C#N)C3CC(C(=O)O)C(C1C2)N3C (centres undefined) | 1160 nM (active) |
| O=C(Nc1ccc(-c2nc3ncccc3o2)cc1)c1ccc([N+](=O)[O-])o1 | 1300 nM (active) |
| CCCC12CN3CC(C)(CN(C1)C3c1ccc([N+](=O)[O-])o1)C2=O (centres undefined) | 1830 nM (active) |

| SMILES | Potency |
| --- | --- |
| CCN(C(=O)COC(=O)c1cc(S(=O)(=O)N2CCc3ccccc32)ccc1OC)C1CCS(=O)(=O)C1 (centres undefined) | inactive |
| O=C(O)c1cc(Cl)c(Cl)cc1C(=O)N1CCCC1 | inactive |
| O=C(Nc1ccccc1)Nc1ccc(C(=O)N2CCCC2)cc1 | 5790 nM (active) |
| Cc1ccccc1NCC(=O)N/N=C\c1ccc([N+](=O)[O-])s1 | 3260 nM (active) |
| CC1(C)Oc2cc3oc(-c4cc(O)cc(O)c4)cc3cc2CC1O (centres undefined) | 1450 nM (active) |
| Cc1ncc([N+](=O)[O-])n1CCOC(=O)c1ccc(Cl)cc1Cl | 818 nM (active) |
| COc1ccc(-c2ncn(CCC#N)c2[N+](=O)[O-])cc1 | 206 nM (active) |
| O=C(COc1cccnc1[N+](=O)[O-])Nc1cc(Cl)ccc1Cl | 4600 nM (active) |
| Cc1ccc(C(=O)c2c3ccc([N+](=O)[O-])cc3[n+]([O-])n2CCC(N)=O)cc1 | 6500 nM (active) |
| O=C(NCCc1ccccc1)c1ccc(CS(=O)(=O)c2ccc(Cl)cc2)o1 | inactive |
| CN(C)/[N+]([O-])=N/Oc1ccc([N+](=O)[O-])cn1 | 2590 nM (active) |
| O=C(Cc1c(F)cccc1Cl)Nc1ncc([N+](=O)[O-])s1 | 206 nM (active) |
| O=[N+]([O-])c1ccc(CN2CCN(c3ccc(F)cc3)CC2)o1 | 1030 nM (active) |
| COc1ccc(CNC(=O)CSc2ccsc2[N+](=O)[O-])cc1 | 1630 nM (active) |
| Cc1ccccc1C(=O)N/N=C/c1ccc([N+](=O)[O-])s1 | 1450 nM (active) |
| O=C(/C=C/c1cccnc1)/C=C/c1cccnc1 | 18300 nM (active) |
| COc1ccc2nc3cc(Cl)ccc3c(Nc3ccc(O)c(CN4CCN(C)CC4)c3)c2c1 | 10300 nM (active) |
| COc1ccc(N(Cc2ccccc2)C(=O)OC(C)(C)C)c(C(=O)N(C)OC)c1 | inactive |
| O=C(CC12CC3CC(CC(C3)C1)C2)N/N=C/c1ccc([N+](=O)[O-])o1 | 918 nM (active) |
| CCn1c(C)cc(C(=O)COC(=O)c2ccccc2[N+](=O)[O-])c1C | 20500 nM (active) |
| CC(C)(C)C(=O)N1CCN(c2ccc(NC(=O)c3ccc([N+](=O)[O-])o3)cc2)CC1 | 1450 nM (active) |
| CC1CCN(S(=O)(=O)c2cn(C)c(=O)n(C)c2=O)CC1 | inactive |
| O=C(COc1ccc(Cl)cc1)Nc1ncc([N+](=O)[O-])s1 | 410 nM (active) |
| Cn1nc(N)c2c(-c3ccc(Cl)cc3)c(C#N)c(N)nc21 | 2900 nM (active) |

| SMILES | Potency |
| --- | --- |
| COc1ccc2c3n([n+]([O-])c2c1)CCN=C3c1ccc(Cl)cc1 | 579 nM (active) |
| COc1ccc(OC)c(NC(=O)N2CCc3ccccc3C2)c1 | inactive |
| Cc1ccc(OCC(=O)N/N=C/c2ccc([N+](=O)[O-])o2)cc1 | 729 nM (active) |
| Cc1cccc(-n2ncc3c(N4CCCC4)ncnc32)c1 | 5160 nM (active) |
| O=C(NN(c1ccccc1)c1ccccc1)c1ccc([N+](=O)[O-])o1 | 1830 nM (active) |
| Cc1cc(C)c2nc(NC(=O)c3ccc([N+](=O)[O-])o3)sc2c1 | 1160 nM (active) |
| CCOC(=O)c1c(C)[nH]c2c1-c1ccccc1C(=O)C2=O | 4100 nM (active) |
| CN(Cc1cccc(Cl)c1)C(=O)C1CCC(=O)N(C2CC2)C1 (centres undefined) | inactive |
| CC(=O)NCCNC(=O)c1ccc(CSc2ccc(Cl)cc2)cc1 | inactive |
| COc1ccc(C(=O)C(C)OC(=O)CNC(=O)c2ccco2)cc1 (centres undefined) | 20500 nM (active) |
| CC(C)C(=O)N1CCN(c2ccc(NC(=O)c3ccc([N+](=O)[O-])o3)cc2)CC1 | 1030 nM (active) |
| CCCCNC(=O)/C(=C\c1ccc([N+](=O)[O-])o1)NC(=O)c1ccccc1 | 1030 nM (active) |
| CC(=O)Nc1ccc(NS(=O)(=O)c2ccc(C)cc2)c([N+](=O)[O-])c1 | 516 nM (active) |
| O=C1c2ccccc2C(=O)c2[nH]cnc21 | 2590 nM (active) |
| CCOC(=O)N=Nc1c2ccccc2c2nc3no[nH]c3nc12 | 365 nM (active) |
| N#C/C(=C\c1ccc(O)c([N+](=O)[O-])c1)C(=O)NCc1ccccc1 | 3260 nM (active) |
| COc1ccc(-c2nn(-c3ccccc3)cc2C(=O)N/N=C/c2ccc([N+](=O)[O-])o2)cc1 | 516 nM (active) |
| CCN(CC)CCCNc1nc2ccccc2c2[nH]c3ccc(OC)cc3c12 | 183 nM (active) |
| O=[N+]([O-])c1nn(-c2ccccc2)[n+]([O-])c1N1CCN(c2ccccc2F)CC1 | 1160 nM (active) |
| COCCNC(=O)/C(C#N)=C/c1ccc(O)c([N+](=O)[O-])c1 | 4600 nM (active) |
| COc1ccc(-c2coc3cc(O)ccc3c2=O)cc1 | 1160 nM (active) |
| O=C1C(c2ccncc2)=C(O)c2ccccc21 | 9180 nM (active) |
